Results published in PubChem BioAssay AID1619 (SRMLSC, 2009).
The whole screen tested about 220,000 compounds, of which about 830 (0.38%) were called active.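 The calls were made as follows: active = compound inhibiting the enzyme by more than half at any dose during confirmatory dose-response retesting; inconclusive = strong single-dose inhibitors picked by rank but not retested; inactive = the rest.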 Not all results are given here. Potency and affinity values are given separately.

molecular target: Leucine aminopeptidase (Plasmodium falciparum (isolate 3D7)) (UniProt Q8IL11); experiment: P. falciparum M17LAP inhibitors, primary screen, biochemical, fluorogenic H-Leu-NHMec substrate, 1536-well (AID 1619); settings: recombinant M17LAP, H-Leu-NHMec fluorogenic kinetic assay; at 30 µM; active compounds read high;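 also: plate controls were full reaction with DMSO carrier for no effect and no enzyme background for full effect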
Sequence (Q8IL11 whole entry, looked up): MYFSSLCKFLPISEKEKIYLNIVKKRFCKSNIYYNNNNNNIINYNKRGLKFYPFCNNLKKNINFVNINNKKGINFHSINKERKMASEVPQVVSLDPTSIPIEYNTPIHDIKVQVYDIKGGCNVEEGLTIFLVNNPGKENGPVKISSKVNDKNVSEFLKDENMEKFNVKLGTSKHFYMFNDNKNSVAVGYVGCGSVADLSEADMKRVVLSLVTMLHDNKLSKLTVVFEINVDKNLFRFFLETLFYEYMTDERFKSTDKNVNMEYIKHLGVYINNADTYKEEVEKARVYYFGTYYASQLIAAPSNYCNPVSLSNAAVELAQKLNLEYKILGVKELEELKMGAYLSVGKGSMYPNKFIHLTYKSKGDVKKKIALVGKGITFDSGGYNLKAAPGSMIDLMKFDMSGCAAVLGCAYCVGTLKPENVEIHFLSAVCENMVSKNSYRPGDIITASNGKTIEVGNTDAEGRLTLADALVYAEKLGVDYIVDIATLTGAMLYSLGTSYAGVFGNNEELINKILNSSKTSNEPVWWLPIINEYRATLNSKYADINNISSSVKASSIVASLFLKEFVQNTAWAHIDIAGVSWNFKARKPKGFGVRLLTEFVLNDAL

inhibition, inactive:
Cc1nc(C)c(-c2csc(Nc3ccc(F)cc3)n2)s1 -0.33%
Cc1ccc(Oc2ncc(-c3ccc(Cl)cc3)cn2)cc1 -3.58%
CCOC(=O)N1CCN(c2cc(N)c([N+](=O)[O-])cc2F)CC1 -0.96%
Cc1ccc(C(=O)Nc2ccn(Cc3ccc(F)cc3)n2)o1 2%
COc1ccc(C(=O)Nc2cccc(C(=O)NCc3ccccc3)c2)cc1 3.07%
Oc1ccc(C(c2nnnn2CCc2ccccc2)N2CCN(c3nc4ccccc4s3)CC2)cc1 (centres undefined) 3.87%
CCOC(=O)NCc1ccc(Cl)c(Cl)c1 -9.33%
CC(C)(C)OC(=O)CN1C(=O)C(Sc2n[nH]c(-c3ccccc3)n2)CCc2ccccc21 (centres undefined) 3.43%
CCSc1nc(N)nc(-c2cccs2)c1C#N 5.48%
CN(Cc1ccccc1)Cc1nc2c([nH]1)c(=O)[nH]c(=O)n2C -7.23%
CC(NC(=O)c1cccnc1)C(c1cccs1)N1CCN(C)CC1 (centres undefined) 0.81%
O=C(O)Cc1ccc(NC(=O)C2CCCCC2C(=O)O)cc1 (centres undefined) 19%
CN(C1CCCCC1)S(=O)(=O)c1ccc(NC(=O)C2CCCCC2C(=O)O)cc1 (centres undefined) 44%
CCOC(=O)N1CCN(C(=O)c2ccc(CS(=O)(=O)c3c(Cl)cccc3Cl)o2)CC1 3.87%
CCCCOc1ccc(C(=O)OCC(=O)Nc2cc(C)on2)cc1 2.23%
CCOC(=O)c1c(CSCc2ccccc2)oc2ccc(O)c(CN(C)C)c12 -2.1%
Cc1ccc2c(=O)[nH]c(Cc3ccccc3C(=O)O)nc2c1 2.27%
Cc1ccc(NN=C2c3ccccc3-c3ccccc32)cc1 5.01%
Cc1ccc(N/N=C2/CCCNC2=O)cc1 40.4%
Cc1ccc(N(CC(O)CN2C(=O)NC(C)(C)C2=O)S(=O)(=O)c2ccc(C)cc2)cc1 (centres undefined) -16.4%
Cc1ccc(/C=N/Nc2ccc(Cl)c(C(=O)O)c2)s1 49.5%
CC(C)(C)c1ccc(/C=N/Nc2cccc(C(=O)O)c2)cc1 12.1%
O=C(O)c1ccc(/C=N/NC(=O)c2ccc(F)cc2)cc1 7.3%
Cc1ccc(/C=N/Nc2cccc(C(=O)O)c2)s1 53.6%
O=C(O)c1ccc(/C=N/Nc2cccc(C(F)(F)F)c2)cc1 16.4%
O=C(O)c1ccc(N/N=C/c2ccc(F)c(F)c2)cc1 50.5%
Fc1ccc(N/N=C/c2ccncc2)c(F)c1 -6.64%
O=C(O)c1ccc(N/N=C/c2ccc(-c3ccccc3)cc2)cc1 2.22%
C=CCNC(=O)CN1CCC(NC(=O)c2ccco2)CC1 4.27%
Cc1ccc(/C=N/NC(=O)Cn2cncn2)cc1 2.86%
CC(=O)N1CCN(c2ccc(NC(=O)c3ccc4c(c3)OCO4)cc2)CC1 -9.38%
COc1ccc(C2Nc3ccccc3C(=O)N2c2ccccc2)cc1CN1CCOCC1 (centres undefined) -163%
CC(/C=C/c1ccc2c(c1)OCO2)=N/NC(=O)c1cccnc1 17.2%
Cc1ccc(NNC(=O)c2ccc(Cl)cc2)nn1 17.4%
COc1ccc(/C=N/Nc2ccc(C(=O)O)cc2)cc1OC 25.7%
COc1cc(/C=N/Nc2ccc(C(=O)O)cc2)ccc1O 22.3%
CCOc1ccc(OCC)c(NC(=O)C2CCCN(S(=O)(=O)c3c(C)noc3C)C2)c1 (centres undefined) 3.89%
COc1ccc(OC)c(N/C=C2/CCCCC2=O)c1 5.47%
NC(=O)COc1ncn(-c2ccccc2)n1 1.05%
CC(=O)COc1ncn(-c2ccccc2)n1 42.4%
CCCCC(=O)Nc1nnc(-c2ccc(OC)cc2)s1 4.4%
O=C(CN1C(=O)NC2(CCCC2)C1=O)OCc1cc(=O)n2cc(Br)ccc2n1 -0.9%
O=C1CCCCN1CCc1c[nH]c2ccccc12 15.4%
COc1ccc(N2CCN(c3n[nH]c(N)n3)CC2)cc1 0.79%
COc1ccc(-n2nc3c(N)n[nH]c3cc2=O)cc1 -0.44%
O=C(CC12CC3CC(CC(C3)C1)C2)NC(=S)NCc1ccccc1 -4.21%
Cc1cccnc1CN1CCN(C(=O)c2cc(COc3ccc4ncccc4c3)on2)CC1 0.97%
Cc1ccccc1NC(=O)c1cnc2ccccn2c1=O 2.31%
Cn1ncc(N)c1C(=O)Nc1cccc(C(F)(F)F)c1 1.2%
O=C(Nc1cccc(C(F)(F)F)c1)c1cccnc1 -1.75%
CSc1nc2nc3c(cc2c(=O)n1-c1ccc(C)cc1)COC(C)(C)C3 3.67%
CCc1ccc(CN(C)C(=O)CCc2nnc(Cc3cccc(C)c3)o2)nc1 -6.64%
Cc1cccc(C)c1NC(=O)CSCCO 0.75%
Cc1cccc(C)c1NC(=O)CSCC(=O)O 4.91%
CCOC(=O)CSc1nc(-c2ccccc2)nc2ccc(C)cc12 2.78%
CC1CN(c2nc(-c3ccccc3)nc3ccccc23)CC(C)O1 (centres undefined) 4.44%
CCN(CC)c1ccc(/C=c2\sc3nnc(-c4ccccc4Cl)n3c2=O)cc1 1.48%
CCN(CC)c1ccc(/C=c2/sc3nnc(-c4ccccc4C)n3c2=O)cc1 9.78%
Cc1ccc(/C=c2\sc3nc(-c4ccco4)nn3c2=O)o1 42.2%
Cc1ccc(/C=c2\sc3nc(-c4cccs4)nn3c2=O)o1 79.6%
CCc1ccc(NC(=O)C(C)Nc2ccc(S(=O)(=O)NC(C)=O)cc2)cc1 (centres undefined) 3.98%
O=[N+]([O-])c1cccc(-c2nnn(C34CC5CC(CC(C5)C3)C4)n2)c1 -10.4%
COc1ccc(N(CC(=O)Nc2ccc3c(c2)OCO3)S(=O)(=O)c2ccc(C)cc2)cc1OC -12.9%
COc1ccc(C(=O)CC2OC(=O)c3c2ccc(OC)c3OC)cc1 (centres undefined) 9.31%
COc1ccc2c(c1OC)C(=O)OC2CC(=O)c1ccc(O)cc1 (centres undefined) 14.4%
CC(C)n1cc(/C=C2\NC(=O)N(c3cccc(Cl)c3)C2=O)c2ccccc21 -7.4%
O=C(O)Cn1cc(/C=C2\SC(=O)N(c3ccccc3)C2=O)c2ccccc21 15%
CCOc1ccc(Nc2cc(=O)oc3ccccc23)cc1 4.7%
Cc1cccc(N2CCN(S(=O)(=O)c3ccc4c(c3)CCN4C(=O)CCC(=O)O)CC2C)c1 (centres undefined) -2.93%
CCN(CC)C(=O)CSc1nnnn1-c1ccc(F)c(Cl)c1 -1.03%
CNC(=S)Nc1ccc(C)cc1 3.68%
Cc1ccc(NC(N)=S)cc1 18.7%
O=C(CN1C(=O)C2C3C=CC(C3)C2C1=O)Nc1ccc2nccnc2c1 (centres undefined) 1.82%
Cc1cc(C=C2C(=O)c3ccccc3C2=O)c(C)n1-c1ccccc1 -3.81%
Cc1cc(C=C2C(=O)c3ccccc3C2=O)c(C)n1-c1ccc(C(=O)O)cc1 18.3%
Cn1c(=O)cc(OCCCC(=O)NCCC2=CCCCC2)c2ccccc21 -10.7%
C=CCn1cccc(C(=O)Nc2ccc(OC)cc2OC)c1=O 21.4%
CCOC(=O)COc1cccc2c(=O)n(CC(=O)N3CCC(C)CC3)ccc12 3.95%
COc1cccc2c(=O)n(CC(=O)N3CCCCC3)ccc12 33.4%
COC(=O)COc1cccc2c(=O)n(CC(=O)N3CCC(C)CC3)ccc12 -7.98%
COC(=O)COc1cccc2c(=O)n(CC(=O)N3CCCCC3)ccc12 12.9%
COc1ccccc1/C=C(\NC(=O)c1ccc(OC)c(OC)c1)C(=O)Nc1cccc([N+](=O)[O-])c1 -33.9%
Cc1ccc(-c2cc(C(=O)NCc3ccco3)no2)cc1 -5.12%
COc1cc(SC)ccc1C(=O)NCCN1CCOCC1 -0.03%
O=C(c1cccc(NS(=O)(=O)c2cccc(F)c2)c1)N1CCN(c2ccccc2)CC1 -9.4%
Cn1c(SCC(=O)Nc2ccc(N3CCOCC3)cc2)nnc1-c1ccccc1 -0.5%
COc1ccc(/C=N/N=C2\SC(CC(=O)O)C(=O)N2c2ccccc2)cc1 (centres undefined) 33.9%
COc1ccc(/C=N\N=C2/SC(CC(=O)O)C(=O)N2c2ccc(O)cc2)cc1 (centres undefined) 45.6%
Cc1ccc2cc(C)c3nnc(SCC(=O)N4CCCc5ccccc54)n3c2c1C 1.13%
Cc1cc(C(=O)CN2C(=O)NC3(CCCc4ccccc43)C2=O)c(C)n1Cc1ccccc1 (centres undefined) 7.63%
CCOc1ccccc1NC(=O)NC1(C(=O)N2CCN3CCCC3C2)CCCCC1 (centres undefined) 20.5%
O=C(CSc1nc2ccccc2n1CCc1ccccc1)c1ccc(O)c(O)c1 -0.72%
CCn1c(SCC(=O)c2ccc(C)cc2)nnc1-c1ccncc1 3.05%
CCn1c(SCC(=O)O)nnc1-c1ccccc1 -5.68%
Cn1cnnc1SCC(=O)c1ccc(O)c(O)c1 38.8%
CCn1c(SCC(=O)OC)nnc1-c1ccc(C)cc1 3.28%
CCn1c(SCC(=O)c2ccccc2)nnc1-c1cccnc1 14.5%
Cc1cc(SCC(=O)c2ccc(O)c(O)c2)nc2ccccc12 36.2%
Cc1cc(SCC(=O)c2ccc(O)c(O)c2)n2nc(C)c(-c3ccccc3)c2n1 16.1%
